Experimental data as given in PubChem BioAssay (Tox21).
Results filed as inconclusive are left out. A structure can be active in one record and inactive in another. Calls of active or inactive are those of the source. Unless noted, the call rests on the fitted dose curve; in most records, active means well fitted curve in the direction sought with a large enough effect in the repeat runs; inconclusive means weak or mixed curves; inactive means no such curve, though single readings can be large; an effect the other way counts as inactive or inconclusive.

Assays:
[1] = qHTS assay to identify small molecule agonists of the estrogen receptor beta (ER-beta) signaling pathway - cell viability counter screen (AID 1259380); further: nearly all actives have a fitted effect of over 30% in size
How it was run: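 Same-well viability counter screen. Cells: ER-beta-UAS-bla HEK293T, plated 6 hr before compound, in 2% charcoal-stripped FBS. Compound exposure 16 hr, 37C; viability by CellTiter-Glo luminescence after 30 min at room temperature.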

[2] = qHTS assay to identify small molecule antagonists of the estrogen receptor beta (ER-beta) signaling pathway - cell viability counter screen (AID 1259382);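 further: HEK293T cells carrying ER-beta-UAS-bla reporter stimulated with estradiol; series mostly up to about 92 µM; nearly all actives have a fitted effect of over 55% in size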
How it was run: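 Following a 6 hr plating period, HEK293T cells carrying a UAS-driven beta-lactamase reporter under ER-beta control received compounds and 1nM E2 (final). After 16 hr at 37C and 2 hr substrate loading, CellTiter-Glo luminescence indicated viability.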

[3] = qHTS assay to identify small molecule agonists or antagonists of the thyroid stimulating hormone receptor (TSHR) signaling pathway - wild type cell line counter screen (AID 1259384; calls by dose curve)
How it was run: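 Wild-type HEK293 cells were plated 18 h at 37 C/5% CO2, pin-dosed with compound plus Ro20-1724 medium, held 30 min at room temperature, then given cAMP-d2 and anti-cAMP-cryptate; fluorescence was read after 1 h. Fifteen concentrations, triplicate.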

[4] = qHTS assay to identify small molecule agonists of the estrogen receptor alpha (ER-alpha) signaling pathway in the presence of an antagonist - cell viability counter screen (AID 1259386);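 further: series mostly up to about 92 µM; cells exposed to compounds for 22 h at 37 °C before the viability read; nearly all actives have a fitted effect of over 30% in size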
How it was run: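 Cells are starved of estrogens for 5 days in charcoal-stripped serum, seeded for 24hr and co-treated with ICI-182,780 (10.0nM final) and test compounds. After 22hr at 37C, viability is read as CellTiter-Fluor fluorescence.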

[5] = target: Progesterone receptor (Homo sapiens) (UniProt P06401); experiment: qHTS assay to identify small molecule agonists of the progesterone receptor (PR) signaling pathway (AID 1346784; calls by dose curve; further: nearly all actives have a fitted effect of over 30% in size)
How it was run: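 PR-UAS-bla HEK 293T cells carrying a UAS-driven beta-lactamase reporter were seeded in medium with 2% charcoal-stripped FBS, preincubated 6 hr at 37C, then exposed to compounds in DMSO for 16 hr; agonism was read by LiveBLAzer B/G FRET fluorescence.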

[6] = target: Progesterone receptor (Homo sapiens) (UniProt P06401); experiment: qHTS assay to identify small molecule antagonists of the progesterone receptor (PR) signaling pathway (AID 1346795; active means well fitted inhibition curve with a large enough effect in the signal ratio in the repeat runs, not every such curve was filed as active; the % refers to the signal ratio; further: potency means the concentration at half of the fitted maximal effect)
How it was run: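 PR-UAS-bla HEK293T cells carrying a UAS-driven beta-lactamase reporter were plated in medium with 2% charcoal-stripped FBS and rested 6 hr at 37C. Compounds were added with 1 nM R5020 (final) for 16 hr, then FRET substrate loaded 2 hr at room temperature.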

[7] = qHTS assay to identify small molecule antagonists of the progesterone receptor (PR) signaling pathway - cell viability counter screen (AID 1346798); further: series mostly up to about 92 µM; nearly all actives have a fitted effect of over 50% in size
How it was run: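 PR-UAS-bla HEK293T cells in medium with 2% charcoal-stripped FBS were treated with compounds plus R5020 for 16 hr at 37C. Cell viability was then read by CellTiter-Glo luminescence after 30 min at room temperature in the same wells.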

[8] = qHTS assay to identify small molecule agonists of the progesterone receptor (PR) signaling pathway - cell viability counter screen (AID 1346799; calls by dose curve; further: nearly all actives have a fitted effect of over 45% in size)
How it was run: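 PR-UAS-bla HEK293T cells, 3,000 per well in medium with 2% charcoal-stripped FBS, were preincubated 6 hr at 37C, then exposed to compounds for 16 hr; viability was read as CellTiter-Glo luminescence after 30 min at room temperature.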

[9] = qHTS assay to identify small molecule antagonists of the TGF-beta/Smad signaling pathway - cell viability counter screen (AID 1346824); further: nearly all actives have a fitted effect of over 50% in size
How it was run: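 SBE-bla HEK 293T cells were plated overnight at 37 C, then given compounds in DMSO plus TGF-beta1 (added as 0.25 ng/mL solution) for 5 hr. After the bla read, CellTiter-Glo was added to the same wells and luminescence read after 30 min at room temperature.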

[10] = qHTS assay to identify small molecule agonists of the TGF-beta/Smad signaling pathway - cell viability counter screen (AID 1346829); further: nearly all actives have a fitted effect of over 45% in size; further: potency means the concentration at half of the fitted maximal effect
How it was run: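 Luminescence from CellTiter-Glo, read after a 30 min room-temperature incubation, gives cell viability of SBE-bla HEK 293T cells treated 5 hr with compounds at 37 C.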

[11] = qHTS assay to identify small molecule agonists of the TGF-beta/Smad signaling pathway (AID 1346859; active means well fitted activation curve with a large enough effect in the signal ratio in the repeat runs, not every such curve was filed as active; the % refers to the signal ratio; further: series mostly up to about 77 µM)
How it was run: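 HEK 293T cells stably carrying a beta-lactamase reporter driven by the Smad binding element were seeded overnight, exposed to DMSO-dissolved compounds for 5 hr at 37 C, 5% CO2, then loaded with FRET substrate for 2 hr at room temperature.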

[12] = target: Thyrotropin-releasing hormone receptor (Homo sapiens) (UniProt P34981); experiment: qHTS assay to identify small molecule antagonists of the thyrotropin-releasing hormone receptor (TRHR) signaling pathway (AID 1346877; active means well fitted inhibition curve with a large enough effect in the repeat runs, not every such curve was filed as active; further: series mostly up to about 51 µM)
How it was run: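 Cells (TRHR-HEK293) are plated and kept 18 h at 37 °C/5% CO2. A calcium-sensitive dye is added for 2 h, compound follows for 5 min at room temperature, and TRH is then given at 1 nM final.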

[13] = target: Thyrotropin-releasing hormone receptor (Homo sapiens) (UniProt P34981); experiment: qHTS assay to identify small molecule agonists of the thyrotropin-releasing hormone receptor (TRHR) signaling pathway (AID 1346891; calls by dose curve; further: series mostly up to about 58 µM)
How it was run: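 TRHR-expressing HEK293 cells were plated 18 h at 37 °C/5% CO2, loaded with calcium dye 2 h at 37 °C, then given compound in DMSO; fluorescence was read kinetically for 3 min at 1 s intervals.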

[14] = Human pregnane X receptor (PXR) small molecule agonists, qHTS cell viability counter screen (AID 1346977); further: nearly all actives have a fitted effect of over 50% in size
How it was run: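 PXR-Luc HepG2 cells in medium with 5% charcoal-stripped FBS were pre-incubated 5hr, then exposed to compounds for 24hr at 37C. Viability was read in the same wells by CellTiter-Fluor fluorescence, reagent added after 23hr with a 1hr incubation.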

[15] = Caspase-3/7 induction in CHO-K1 cells by small molecules, qHTS cell viability counter screen (AID 1346979); further: nearly all actives have a fitted effect of over 35% in size; further: potency means the concentration at half of the fitted maximal effect
How it was run: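 Wild-type CHO-K1 cells were seeded at 1,500 per well, rested 5hr at 37 C, then exposed to compounds in DMSO. After 16hr, CellTiter-Fluor reagent was added and fluorescence read 1hr later as the viability measure.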

[16] = Caspase-3/7 induction in CHO-K1 cells by small molecules, qHTS assay (AID 1346980); further: nearly all actives have a fitted effect of over 15% in size
How it was run: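 Wild-type cells were seeded at 1,500 per well and settled 5 hr at 37 C, 5% CO2, then exposed to DMSO-dissolved compounds for 17 hr. Caspase-Glo 3/7 reagent was added, and luminescence was read after 30min at room temperature.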

[17] = target: Thyrotropin receptor (Homo sapiens) (UniProt P16473); experiment: qHTS assay to identify small molecule antagonists of the thyroid stimulating hormone receptor (TSHR) signaling pathway (AID 1259385; calls by dose curve; further: nearly all actives have a fitted effect of over 20% in size)
How it was run: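 TSHR-HEK293 cells were plated and held 18 h at 37C/5% CO2, then given compound plus Ro20-1724 and stimulated with TSH at 1.5 ng/mL final. After 30 min at room temperature, cAMP was detected with cAMP-d2/anti-cAMP-cryptate (1 h) by fluorescence.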

[18] = Caspase-3/7 induction in HepG2 cells by small molecules, qHTS assay (AID 1346978); further: nearly all actives have a fitted effect of over 15% in size
How it was run: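 Wild-type HepG2 cells (2,000/well) were settled 5 h at 37 C, 5% CO2, then exposed to compounds in DMSO for 17 h. Caspase-3/7 activity was read by luminescence 30 min after adding Caspase-Glo 3/7 reagent at room temperature.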

Measured: Potency

Sequence of Thyrotropin receptor (Homo sapiens) (P16473 whole entry, looked up): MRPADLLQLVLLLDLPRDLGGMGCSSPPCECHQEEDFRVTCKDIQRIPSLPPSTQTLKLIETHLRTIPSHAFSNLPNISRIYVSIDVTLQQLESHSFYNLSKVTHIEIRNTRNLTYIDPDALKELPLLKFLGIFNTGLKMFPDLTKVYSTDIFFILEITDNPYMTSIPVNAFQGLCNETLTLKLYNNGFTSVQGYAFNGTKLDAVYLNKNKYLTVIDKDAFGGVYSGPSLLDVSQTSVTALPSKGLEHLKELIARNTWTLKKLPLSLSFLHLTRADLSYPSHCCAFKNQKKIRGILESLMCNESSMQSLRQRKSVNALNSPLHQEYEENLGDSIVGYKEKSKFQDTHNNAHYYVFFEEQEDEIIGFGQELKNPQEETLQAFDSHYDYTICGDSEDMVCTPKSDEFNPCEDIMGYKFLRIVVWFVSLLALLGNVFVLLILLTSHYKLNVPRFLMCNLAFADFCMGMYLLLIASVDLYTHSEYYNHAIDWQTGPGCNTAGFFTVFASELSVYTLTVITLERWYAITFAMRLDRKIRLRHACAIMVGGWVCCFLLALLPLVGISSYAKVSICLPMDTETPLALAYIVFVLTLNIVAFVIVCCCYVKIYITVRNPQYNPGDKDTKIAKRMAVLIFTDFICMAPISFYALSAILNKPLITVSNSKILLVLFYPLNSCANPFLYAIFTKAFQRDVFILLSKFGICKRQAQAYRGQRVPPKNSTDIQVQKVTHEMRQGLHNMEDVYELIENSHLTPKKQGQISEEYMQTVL
Sequence of Progesterone receptor (Homo sapiens) (P06401 whole entry, looked up): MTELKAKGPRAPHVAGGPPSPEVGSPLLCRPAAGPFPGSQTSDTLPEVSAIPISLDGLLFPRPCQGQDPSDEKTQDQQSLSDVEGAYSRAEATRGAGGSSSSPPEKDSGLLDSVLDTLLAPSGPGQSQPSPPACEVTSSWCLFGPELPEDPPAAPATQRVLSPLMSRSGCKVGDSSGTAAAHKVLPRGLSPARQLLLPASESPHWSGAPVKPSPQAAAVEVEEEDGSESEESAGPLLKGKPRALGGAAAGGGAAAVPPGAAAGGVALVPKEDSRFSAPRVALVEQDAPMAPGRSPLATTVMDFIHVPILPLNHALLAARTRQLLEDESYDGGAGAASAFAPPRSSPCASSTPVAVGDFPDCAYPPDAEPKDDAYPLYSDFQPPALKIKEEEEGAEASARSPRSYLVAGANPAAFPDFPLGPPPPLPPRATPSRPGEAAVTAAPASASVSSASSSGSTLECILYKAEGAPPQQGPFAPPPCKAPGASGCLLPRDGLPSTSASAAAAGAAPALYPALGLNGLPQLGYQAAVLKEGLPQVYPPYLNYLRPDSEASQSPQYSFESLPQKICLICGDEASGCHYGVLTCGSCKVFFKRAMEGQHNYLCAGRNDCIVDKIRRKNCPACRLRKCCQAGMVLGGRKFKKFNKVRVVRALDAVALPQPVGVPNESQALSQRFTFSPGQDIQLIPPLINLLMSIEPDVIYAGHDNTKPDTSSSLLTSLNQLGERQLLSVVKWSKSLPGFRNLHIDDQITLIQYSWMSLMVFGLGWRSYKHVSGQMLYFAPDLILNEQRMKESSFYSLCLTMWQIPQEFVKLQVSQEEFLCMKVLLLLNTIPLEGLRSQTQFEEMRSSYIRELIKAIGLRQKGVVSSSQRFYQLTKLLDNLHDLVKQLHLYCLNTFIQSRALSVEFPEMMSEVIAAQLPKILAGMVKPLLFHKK
Sequence of Thyrotropin-releasing hormone receptor (Homo sapiens) (P34981 whole entry, looked up): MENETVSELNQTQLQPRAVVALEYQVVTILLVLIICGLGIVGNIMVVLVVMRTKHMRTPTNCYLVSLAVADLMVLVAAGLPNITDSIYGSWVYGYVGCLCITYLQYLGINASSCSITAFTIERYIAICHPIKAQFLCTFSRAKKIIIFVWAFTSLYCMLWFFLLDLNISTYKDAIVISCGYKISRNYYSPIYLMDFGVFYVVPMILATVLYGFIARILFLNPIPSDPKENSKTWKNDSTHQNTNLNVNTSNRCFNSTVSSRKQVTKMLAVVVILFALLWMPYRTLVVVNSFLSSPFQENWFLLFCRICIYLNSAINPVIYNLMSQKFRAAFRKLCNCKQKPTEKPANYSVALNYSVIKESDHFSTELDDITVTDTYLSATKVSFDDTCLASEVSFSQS

O=c1[nH]c(=O)n([C@H]2CCCO2)cc1F
inactive: [1] | [2] | [3] | [4] | [5] | [6] | [7] | [8] | [9] | [10] | [11] | [12] | [13] | [14] | [15] | [16]

O=C(Oc1ccccc1)c1ccccc1
inactive: [1] | [2] | [3] | [4] | [5] | [6] | [7] | [8] | [9] | [10] | [11] | [12] | [13] | [14] | [15] | [16]

CCCC(C)=O
inactive: [1] | [2] | [4] | [5] | [6] | [7] | [8] | [9] | [10] | [12] | [13] | [14] | [15] | [16]

CCCCCCCCCCCCc1ccccc1
inactive: [1] | [2] | [3] | [17] | [4] | [5] | [6] | [7] | [8] | [10] | [11] | [12] | [13] | [14] | [18] | [15] | [16]

COc1ccc2cc([C@H](C)C(=O)O)ccc2c1
inactive: [1] | [2] | [3] | [17] | [4] | [5] | [6] | [7] | [8] | [10] | [11] | [14] | [16]

N[C@@H](Cc1cc(I)c(Oc2cc(I)c(O)c(I)c2)c(I)c1)C(=O)O
inactive: [1] | [2] | [3] | [4] | [5] | [6] | [7] | [10] | [14] | [18] | [15] | [16]

CSCCC=O
inactive: [1] | [2] | [4] | [5] | [6] | [7] | [8] | [9] | [10] | [12] | [13] | [14] | [18] | [15] | [16]

CCCCC(CC)COC(=O)CS (stereo unspecified)
inactive: [1] | [2] | [3] | [17] | [4] | [5] | [6] | [7] | [8] | [10] | [11] | [12] | [13] | [14] | [15] | [16]

CCCCCCCCCCCCCCCO
24.5 µM (active) and inactive: [15]
inactive: [1] | [2] | [3] | [17] | [4] | [5] | [6] | [7] | [8] | [11] | [14] | [18] | [16]
24.8 µM (active) and inactive: [10]

CC(C)(C)[C@@H](O)[C@@H](Cc1ccc(Cl)cc1)n1cncn1
active: [6] 48.2 µM
inactive: [1] | [2] | [3] | [4] | [5] | [7] | [8] | [10] | [11] | [12] | [13] | [14] | [18] | [15] | [16]

CC1CCC2CC1C2(C)C (stereo unspecified)
inactive: [1] | [2] | [3] | [4] | [5] | [6] | [7] | [8] | [9] | [10] | [11] | [12] | [13] | [14] | [15] | [16]

CC(=O)CC(=O)Nc1ccccc1
inactive: [1] | [2] | [3] | [17] | [4] | [5] | [6] | [7] | [8] | [9] | [10] | [14] | [18] | [15] | [16]
